Compound activity as filed in PubChem.
Compounds with a hit are over-represented: about 3.1% of the library has one in this group of screens.
TSHR antagonist: antagonists of human thyroid stimulating hormone receptor; TSHR-expressing cells, TSH-stimulated cAMP HTRF, 2 h; hits give low values; P16473; hit rate 0.2% among 330,000; activity change, negative = inhibition, % at 11.5 µM;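 active = activity change below a set negative limit, meaning inhibition stronger than a set level, cut at about -70% in these data; inconclusive = activity change between two set negative limits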; note: % is set by controls: 0 for no effect and ±100 for the full control effect
Target sequence (P16473 whole entry, looked up): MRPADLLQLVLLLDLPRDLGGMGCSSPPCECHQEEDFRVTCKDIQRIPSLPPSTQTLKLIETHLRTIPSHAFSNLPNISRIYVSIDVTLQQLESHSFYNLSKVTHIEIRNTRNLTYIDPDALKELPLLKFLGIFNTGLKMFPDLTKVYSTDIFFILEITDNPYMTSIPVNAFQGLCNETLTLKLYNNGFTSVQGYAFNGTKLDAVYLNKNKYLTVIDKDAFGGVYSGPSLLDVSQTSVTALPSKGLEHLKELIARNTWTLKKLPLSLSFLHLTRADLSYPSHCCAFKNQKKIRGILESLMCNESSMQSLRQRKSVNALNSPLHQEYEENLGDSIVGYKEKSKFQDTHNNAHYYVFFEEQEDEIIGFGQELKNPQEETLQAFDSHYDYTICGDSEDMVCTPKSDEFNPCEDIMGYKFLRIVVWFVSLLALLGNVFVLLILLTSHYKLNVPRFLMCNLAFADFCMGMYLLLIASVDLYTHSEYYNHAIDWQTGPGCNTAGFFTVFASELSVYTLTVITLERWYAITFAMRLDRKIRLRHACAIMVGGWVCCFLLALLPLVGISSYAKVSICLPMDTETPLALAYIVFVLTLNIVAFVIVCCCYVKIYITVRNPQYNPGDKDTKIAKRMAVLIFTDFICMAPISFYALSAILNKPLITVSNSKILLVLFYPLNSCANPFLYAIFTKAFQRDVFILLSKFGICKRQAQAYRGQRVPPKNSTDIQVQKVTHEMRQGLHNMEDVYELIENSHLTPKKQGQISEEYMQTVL
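Antagonism was scored as loss of TSH-driven cAMP in TSHR cells, stimulated with 4nM TSH (EC80) for 2 hours at 37 deg C and detected by homogeneous HTRF competition immunoassay.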
VDR inhibitor: vitamin D3 receptor (human) inhibition | VDR-SRC2-3 peptide fluorescence polarization, 2 h | Potency, µM, without a hit: max response, negative = inhibition, hits mostly inhibitors | hit rate 0.93% among 400,000; note: potency is the fitted concentration of half-maximal effect; % is set by controls: 0 for no effect and ±100 for the full control effect
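Fluorescence polarization assay of small-molecule disruption of VDR binding to coregulator peptide SRC2-3. Compounds and controls pin-transferred, then read after 2 h incubation at ambient room temperature.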
uPA generation: cell surface uPA generation inhibition. Potency, µM (series often up to 38.3 µM), for inactives: at the top dose activity change, negative = inhibition, usual class: inhibitors. cell surface uPA generation assay, qHTS. AID 540303. hit rate 0.31% among 330,000; active = well fitted inhibition curve with a large enough effect; inconclusive = small, poorly fitted or top-dose-only effect; inactive = no such curve, though single readings can be large or run the other way; tested in mouse RAW 264.7 cells; note: potency is the fitted concentration of half-maximal effect; % is set by controls: 0 for no effect and ±100 for the full control effect; nearly all actives have a fitted effect of over 55% in size
TSG101-PTAP inh: blocks PTAP/TSG101 interaction to inhibit HIV-1 budding; Fluorescence polarization, FITC-PTAP peptide / Tsg101 binding; Q99816; 340,000 tested, under 10 active; AID 493005; Potency, µM (highest dose often 115 µM), for the others: top-dose activity change, negative = inhibition, hits mostly inhibitors; active = well fitted inhibition curve with a large enough effect in the main read-out, with a control signal flat, not every such curve was filed as active; inconclusive = small, poorly fitted or top-dose-only effect, or effect the other way, or a change in a side signal; inactive = no such curve, though single readings can be large or run the other way; note: potency is the fitted concentration of half-maximal effect; % of control where 0% means no effect
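Steps: Tsg101 binding domain dispensed (10 uM final), compounds pinned in DMSO, FITC-labeled PTAP-motif peptide added (50 nM final); after 20 min binding at room temperature, polarization measured.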
PLK1 PBD inh: blocks phosphopeptide binding to human PLK1 polo-box domain; Potency, µM, for the others: max response, negative = inhibition, hits mostly inhibitors; P53350; Plk1 PBD binding of FITC phosphopeptide, fluorescence polarization; hit rate 2.8% among 360,000; AID 720504; note: potency is the fitted concentration of half-maximal effect; series mostly up to about 57 µM; % is set by controls: 0 for no effect and ±100 for the full control effect; nearly all actives have a fitted effect of over 65% in size
Numbers without * were called inactive; ? = inconclusive; · = no result shown. Unless noted, calls come from the whole dose curve; as a rule, active = well fitted curve in the direction sought with a large enough effect; inconclusive = small, poorly fitted or top-dose-only effect, or another doubt; inactive = no such curve, though single readings can be large; an effect the other way counts as inactive or inconclusive.

SMILES | TSHR antagonist | VDR inhibitor | uPA generation | TSG101-PTAP inh | PLK1 PBD inh
O=C1C=CC2=C3c4cc(O)c(O)cc4C[C@@]3(O)COC2=C1 | · | 11.2µM* | · | · | ·
Cc1cc(C)c2nc(-c3ccccn3)cc(C(=O)NCc3ccc(S(N)(=O)=O)cc3)c2c1 | 1.6 | 1.3% | -6.5% | 8.2% | -2.5%
O=S(=O)(c1ccc(Cl)cc1)N1CCN(c2nc(-c3cccc(Br)c3)nc3ccccc23)CC1 | · | 1.9% | · | · | ·
Cc1ccc(S(=O)(=O)N2[C@@H](c3ccc(C(C)(C)C)cc3)C(C(=O)O)=CC[C@H]2c2ccc(C(C)C)cc2)cc1 | -7.4 | -7.2% | ? | ? | 16.8µM*
CCC(=O)N1CCc2cc(Br)cc(S(=O)(=O)NCCc3cccc(C)c3)c21 | · | -12.3% | · | · | ·
O=[N+]([O-])c1ccc(S(=O)(=O)N2CCSC2c2ccco2)cc1 (stereo not drawn) | -0.2 | 79.4µM* | 6.6% | -0.6% | 11.9µM*
CN(C)CCN(Cc1ccco1)S(=O)(=O)c1cc2c(cc1Cl)NC(=O)CO2 | · | 1.4% | · | · | ·
Cc1cccc(C(=O)NC(=S)NNC(=O)COc2ccc(Cl)cc2)c1 | -3.2 | 3.5% | 0.6% | 0.6% | 26.7µM*
CN(C)C(=O)CCSC(SCCC(=O)O)c1cccc(/C=C/c2ccc3ccc(Cl)cc3n2)c1 (stereo not drawn) | · | 35.5µM* | · | · | ·
CC[C@H](C)[C@H](NC(=O)CNC(=O)[C@H](CCCNC(=N)N)NC(=O)CNC(=O)[C@@H](NC(=O)[C@H](Cc1ccc(O)cc1)NC(=O)[C@H](Cc1c[nH]c2ccccc12)NC(=O)[C@H](C)NC(=O)[C@@H]1CCCN1C(=O)[C@H](CC(N)=O)NC(=O)[C@@H](NC(=O)[C@H](CC(=O)O)NC(=O)[C@@H]1CCCN1C(=O)[C@@H](N)[C@@H](C)O)[C@@H](C)CC)[C@@H](C)O)C(=O)N[C@@H](CCCNC(=N)N)C(=O)N1CCC[C@H]1C(=O)N[C@H](C(=O)NCC(=O)N[C@@H](CCCNC(=N)N)C(=O)N[C@@H](Cc1ccccc1)C(N)=O)C(C)C | · | 0.9% | · | · | ·
CCn1cc(/C=C(\NC(=O)c2ccc(OC)c(OC)c2)C(=O)N2CCOCC2)c2ccccc21 | 13.6 | -25.3% | 2.6% | 0.1% | 26.7µM*
CCc1ccc(C2NC(=O)c3[nH]nc(-c4cccc(OC)c4)c32)cc1 (stereo not drawn) | · | -18.3% | · | · | ·
c1csc(CNc2ccnc(-c3ccoc3)n2)c1 | · | 22.4µM* | · | · | ·
O=C(/C=C/c1ccccc1)COC(=O)c1ccccc1 | · | 10µM* | -7.7% | 0.2% | 0.0%
C/C(=N\NC(=O)c1nnn(-c2nonc2N)c1-c1ccc(Cl)c(Cl)c1)c1ccncc1 | -86.5* | 9.0% | 6.4% | -11.1% | -4.5%
Cc1ccc(SCCCCN2CCOCC2)cc1 | 0.0 | 14.9% | -3.4% | 1.7% | -13.1%
CN(C)c1ncc2nc(-c3ccc(F)cc3)c(=O)n(C[C@H]3CCCO3)c2n1 | · | 1.2% | · | · | ·
CCOC(=O)c1sc2nccc(N(C)C)c2c1N=CNOC | -14.4 | ? | 5.4% | 1.0% | 15µM*
O=[N+]([O-])c1ccccc1NC(=S)N/N=C/c1ccc(O)c(O)c1 | -3.4 | ? | -9.8% | -3.4% | 11.9µM*
NC(=O)c1ccc[n+]([C@@H]2OC(COP(=O)([O-])OP(=O)(O)OCC3OC(n4cnc5c(N)ncnc54)C(OP(=O)(O)O)C3O)C(O)C2O)c1 (stereo partly drawn) | · | -1.3% | · | · | ·
CC1CCN(C(=O)c2cc(Cl)ccc2NC(=O)c2ccco2)CC1 | -11.6 | -8.5% | -5.2% | 1.3% | 2.7%
Cn1c(=O)oc2cc(S(=O)(=O)CCC(=O)N3CCN(c4cccc(Cl)c4)CC3)ccc21 | · | 15.1% | · | · | ·
CN1C(=O)c2ccccc2Sc2ccc(NC(=O)N3CCN(c4cccc(Cl)c4)CC3)cc21 | · | 9.0% | · | · | ·
O=C(CCNC(=O)c1ccc(Br)o1)NCc1ccc(Cl)cc1 | -7.5 | 3.3% | · | -9.2% | -2.8%
COc1ccc(Cn2c(C)nc3c(c2=O)c2nc4ccccc4nc2n3Cc2ccco2)cc1 | · | ? | 0.1% | -0.4% | 7.52µM*
COc1ccc2cc(CO)c(Cl)nc2c1 | -1.2 | -15.3% | -3.5% | -1.8% | 6.7µM*
Cc1ccccc1OCc1nc2ccccc2[nH]1 | -16.6 | -9.6% | -3.2% | -2.0% | 26.7µM*
CC(=O)CC1(O)C(=O)N(Cc2ccccc2)c2ccccc21 (stereo not drawn) | 3.2 | -23.5% | 4.0% | -10.6% | 26.7µM*
CC(=O)c1ccc(NC(=O)Cn2cc(S(=O)(=O)Cc3cccc(Cl)c3)c3ccccc32)cc1 | · | 4.7% | · | · | ·
COc1cc(-c2cc(C(=O)Nc3ccc(O)cc3)c3ccccc3n2)cc(OC)c1OC | -0.1 | -24.5% | 6.7% | -2.5% | 26.7µM*
